# Measurements as given in PubChem BioAssay.
# Activity calls are given as the source filed them. Unless noted, no rule for the calls is given here.
# Key:
# [1] = inhibition of Brca1/Bard1 split-luciferase complementation, confirmation, counter-screen for Mdm2/MdmX interaction inhibitor project, luminescence, single concentration (AID 504668); details: Brca1/Bard1 bimolecular luciferase complementation counterscreen, at 8 µM, stronger effect = higher value
# [2] = inhibitors of PAF-induced NFkB signaling in CF airway cells, dose response, cell-based, uHTS hits, panel, cytotoxicity readout (AID 624344); details: CF bronchial epithelial cells, PAF-induced NFkB reporter inhibition, with PAF, run 1; at 79 µM (top of the series) unless noted
# [3] = as above; details: CF bronchial epithelial cells, PAF-induced NFkB reporter inhibition, with PAF, run 2; at 79 µM (top of the series) unless noted
# [4] = molecular target: Tumor necrosis factor receptor superfamily member 10B (Homo sapiens) (UniProt O14763); assay: caspase-8 TRAIL sensitization, hit retest, confirmation, cell-based, NB7+caspase-8, with/without TRAIL, luminescence panel (AID 651596; in the data active = activity above about 50%); details: NB7 neuroblastoma + caspase-8, TRAIL sensitization, luminescence viability, with TRAIL, mean of runs, at 10 µM, stronger effect = higher value
# [5] = as above; details: NB7 neuroblastoma + caspase-8, without TRAIL, luminescence viability, without TRAIL, mean of runs, at 10 µM
# Sequence of Tumor necrosis factor receptor superfamily member 10B (Homo sapiens) (O14763 whole entry, looked up): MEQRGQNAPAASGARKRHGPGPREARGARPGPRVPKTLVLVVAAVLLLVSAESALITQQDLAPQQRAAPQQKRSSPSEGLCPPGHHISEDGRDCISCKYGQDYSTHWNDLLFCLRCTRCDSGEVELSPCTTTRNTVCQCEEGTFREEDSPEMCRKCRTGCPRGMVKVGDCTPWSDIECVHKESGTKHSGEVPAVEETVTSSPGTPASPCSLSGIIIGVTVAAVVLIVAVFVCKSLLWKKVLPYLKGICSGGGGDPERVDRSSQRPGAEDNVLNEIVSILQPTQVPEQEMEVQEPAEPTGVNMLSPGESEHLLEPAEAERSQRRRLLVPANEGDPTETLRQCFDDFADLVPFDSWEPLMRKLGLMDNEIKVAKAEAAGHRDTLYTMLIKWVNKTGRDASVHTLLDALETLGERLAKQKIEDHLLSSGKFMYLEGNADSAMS
Compound,inhibition [1],inhibition [2],inhibition [3],activity [4],activity [5]
COc1ccc2[nH]c3c(c2c1)CCNC3=O,34.4% (active),103%,103%,,
Oc1ccc(CCNc2ncnc3ccc(Cl)cc23)cc1,28.6% (active),113%,106%,,
CN1CCN(c2ncnc3scc(-c4ccccc4Cl)c23)CC1,28.7% (active),113%,100%,,
CCN(CC)S(=O)(=O)c1ccc(NC(=O)Nc2cccc(C(F)(F)F)c2)cc1,35.2% (active),114%,99.2%,82.6%,71.3%
Cc1ccc(NC(=O)Nc2nnc(-c3ccncc3)s2)cc1C,23.3% (active),102%,114%,,
NC(=O)N/N=C/c1c(Sc2nnnn2-c2ccccc2)nc2ccccn2c1=O,23.4% (active),103%,105%,,
O=C(Nc1nc2ccc(F)cc2s1)C1CCN(S(=O)(=O)c2cc([N+](=O)[O-])ccc2Cl)CC1,25.5% (active),105%,112%,,
CCN1CCN(Cc2ccc(NC(=O)c3ccc(C)c(NC(=O)C(=O)c4c[nH]c5ccccc45)c3)cc2C(F)(F)F)CC1,30.8% (active),103%,112%,,
Cc1[nH]nc2ncc(C(=O)c3ccccc3O)cc12,30.4% (active),109%,92.1%,,
CCCCCCCNC(=O)C1(CC2CC(c3ccc(Cl)cc3)=NO2)CCNCC1 (configuration not stated),25.4% (active),,,41.9%,93.1%
Cc1ccc2nc(/C(C#N)=C\c3ccc([N+](=O)[O-])o3)[nH]c2c1,29.9% (active),,,95.6%,99%
CN(C)CCCNC(=O)c1ccc(-c2nc(-c3ccc(Cl)cc3)cs2)cc1,28.3% (active),,,95.2%,97.6%
CC(C)(C)c1ccc(C2CC2C(=O)N/N=C\c2ccc[nH]2)cc1 (configuration not stated),30.5% (active),,,79.5%,96.8%
CCCCC(O)(CCCC)C(=O)NN(C(=O)CCl)c1ccccc1,34% (active),,,92.2%,95.7%
CCCCCN=C(N)N/N=C/c1c[nH]c2ccc(OC)cc12,30.4% (active),,,96.9%,98%
